A number with no mark means an inactive call. No rule for the calls is given here.
molecular target: Pantothenate synthetase (Mycobacterium tuberculosis (strain ATCC 25618 / H37Rv)) (UniProt P9WIL5); assay: Recombinant Mtb pantothenate synthetase (PanC) inhibitors, coupled enzyme, confirmatory (AID 375); settings: coupled enzyme assay; at 10 µM, stronger effect = higher value;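 also: 0% = full reaction with vehicle and 100% = no enzyme background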
Sequence (P9WIL5 whole entry, looked up): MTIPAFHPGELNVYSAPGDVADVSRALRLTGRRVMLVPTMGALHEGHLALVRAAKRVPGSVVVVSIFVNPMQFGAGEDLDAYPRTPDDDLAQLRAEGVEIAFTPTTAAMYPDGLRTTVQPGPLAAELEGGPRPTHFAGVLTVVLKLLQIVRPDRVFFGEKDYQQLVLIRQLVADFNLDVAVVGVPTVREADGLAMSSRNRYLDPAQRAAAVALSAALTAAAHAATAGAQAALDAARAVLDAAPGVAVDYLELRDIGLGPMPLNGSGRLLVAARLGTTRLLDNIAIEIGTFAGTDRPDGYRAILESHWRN

Structure (SMILES)	inhibition
CN(Cc1cccs1)CC(O)COCc1ccco1 (stereo not given)	0%
CCOc1ccc(S(=O)(=O)Nc2ccccc2C(=O)Nc2ccccc2N2CCOCC2)cc1	1%
O=C(Nc1ccc2oc(Cc3ccc(Cl)cc3)nc2c1)c1cccnc1	0%
CC1CCCCC1NC(=O)c1nn(C)c(=O)c2ccccc12 (stereo not given)	0%
Nc1nc(Cl)nc2c1ncn2[C@H]1C[C@H](O)[C@@H](CO)O1	0%
COc1ccc(N2CCN(C(=O)C(OC(C)=O)c3ccccc3)CC2)cc1 (stereo not given)	3%
O=C(COC(=O)c1cncc(Br)c1)NCCC1=CCCCC1	0%
Cn1nc(C(=O)N2CCOCC2)c2ccccc2c1=O	0%
Cc1ccc2cc(CN(Cc3ccc4c(c3)OCO4)Cc3nnnn3Cc3ccco3)c(=O)[nH]c2c1C	0%
c1ccc2c(c1)CNc1ccccc1C2	0%
O=C(NCc1ccco1)c1ccc2c(=O)n(CC3CCCO3)c(=S)[nH]c2c1 (stereo not given)	3%
CCN(CC)CCN1C(=O)c2oc3ccc(F)cc3c(=O)c2C1c1ccncc1 (stereo not given)	0%
Cc1ccc(-n2c(Cn3cnc4ccccc43)nnc2SCC(=O)O)cc1	0%
O=C1c2ccccc2NC(c2ccco2)N1O (stereo not given)	5%
O=C(CCNS(=O)(=O)c1cccs1)Nc1ccccc1F	3%
C1=C(CCNc2ncnc3c2cnn3-c2ccccc2)CCCC1	6%
CCOC(=O)c1ccc(N2C(=O)CC(N(C)CCc3ccc(OC)c(OC)c3)C2=O)cc1 (stereo not given)	2%
COc1ccc(C(=O)NCCn2ccc3ccccc32)c(OC)c1	5%
CN1CCCN=C1COC(=O)C(O)(c1ccccc1)C1CCCCC1 (stereo not given)	0%
COc1ccc(C2/C(=C(/O)c3cnn(-c4ccccc4)c3C)C(=O)C(=O)N2CCN(C)C)cc1OC (stereo not given)	3%

Structure (SMILES)	inhibition
O=C1CN(c2ccccc2F)C(=O)CN1c1ccccc1F	0%
O=C(CSc1nc2c(sc3ccccc32)c(=O)n1Cc1ccco1)NCC1CCCO1 (stereo not given)	2%
CCN1CCN(C(=O)c2cc3c(=O)n(C)c4ccccc4c3n2C)CC1	0%
CCCN1CCN(C(=O)Cn2c(=O)oc3cc(S(=O)(=O)NCc4ccccc4)ccc32)CC1	3%
COC(=O)[C@H](C)NC(=O)Nc1cccc(C(F)(F)F)c1	0%
Cc1nc2ccc(F)cc2cc1C(=O)NCC1CCCO1 (stereo not given)	0%
Cc1ccccc1-c1nc(CN2CCC(C(=O)NCCCN3CCCC3)CC2)c(C)o1	0%
COCCNC(=O)CSc1nc(-c2ccc(OC)c(OC)c2)cc(C(F)(F)F)n1	2%
COc1ccc(C(CNC(=O)CN2C(=O)NC3(CC(C)CC(C)(C)C3)C2=O)N2CCOCC2)cc1 (stereo not given)	4%
COc1ccc(OCc2nc(N)nc(Nc3cccc(C)c3C)n2)cc1	1%
c1ccc(CSCc2cn3ccsc3n2)cc1	0%
O=C(CN1CCCN(S(=O)(=O)c2ccc(F)cc2)CC1)Nc1ccccc1Br	5%
COC(=O)c1ccccc1NC(=O)c1noc2c1CC(C(C)(C)C)CC2 (stereo not given)	2%
O=C(CN1C(=O)CCSc2ccccc21)Nc1ccccc1	0%
CN1CCN(c2nc3c(c(=O)n(C)c(=O)n3C)n2Cc2cccc3ccccc23)CC1	0%
CCOc1cc(C2C3=C(CCCC3=O)N(C)C3=C2C(=O)CCC3)cc(Cl)c1O	0%
CCN(Cc1nc2cc(OC)c(OC)cc2c(=O)[nH]1)C(=O)c1ccc(S(=O)(=O)N(C)C)cc1	0%
C[C@@H]1C[C@H]2[C@@H]3C[C@H](F)C4=CC(=O)C=C[C@]4(C)[C@@]3(F)[C@@H](O)C[C@]2(C)[C@@]1(O)C(=O)COC(=O)C(C)(C)C	0%
Cn1c(=O)cc(OCC(=O)N2CCN(c3cccc(C(F)(F)F)c3)CC2)c2ccccc21	12%
O=S(=O)(c1ccc(Br)s1)N1CCN(c2ccccc2)CC1	0%

— PubChem BioAssay
